Assay results: article PMC5540273 (PLoS ONE, 2017)

How the values were obtained:
Conditions in all cases: concentration: 1 μM, replicates: in singlicate; n = 1
ADCK4 = tested on: ADCK4
AKT1 = tested on: AKT1
AKT2 = tested on: AKT2
AKT3 = tested on: AKT3
ALK = tested on: ALK
AMPK-alpha1 = tested on: T1, AMPK-alpha1
T1 construct: gene PRKAA1

AMPK-alpha2 = tested on: T2, AMPK-alpha2
T2 construct: gene PRKAA2

ANKK1 = tested on: ANKK1
ARK5 = tested on: T3, ARK5
T3 construct: gene NUAK1

ASK1 = tested on: T4, ASK1
T4 construct: gene MAP3K5

ASK2 = tested on: T5, ASK2
T5 construct: gene MAP3K6

AURKA = tested on: AURKA
AURKB = tested on: AURKB
AURKC = tested on: AURKC
AXL = tested on: AXL
BIKE = tested on: T6, BIKE
T6 construct: gene BMP2K

BLK = tested on: BLK
BMPR1A = tested on: BMPR1A
BMPR1B = tested on: BMPR1B
BMPR2 = tested on: BMPR2
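Further: KINOMEscan kinase panel screen.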

| SMILES | %Inh (ADCK4) [%] | %Inh (AKT1) [%] | %Inh (AKT2) [%] | %Inh (AKT3) [%] | %Inh (ALK) [%] | %Inh (AMPK-alpha1) [%] | %Inh (AMPK-alpha2) [%] | %Inh (ANKK1) [%] | %Inh (ARK5) [%] | %Inh (ASK1) [%] | %Inh (ASK2) [%] | %Inh (AURKA) [%] | %Inh (AURKB) [%] | %Inh (AURKC) [%] | %Inh (AXL) [%] | %Inh (BIKE) [%] | %Inh (BLK) [%] | %Inh (BMPR1A) [%] | %Inh (BMPR1B) [%] | %Inh (BMPR2) [%] |
| --- | --- | --- | --- | --- | --- | --- | --- | --- | --- | --- | --- | --- | --- | --- | --- | --- | --- | --- | --- | --- |
| Cn1cc(-c2ccc3c(c2)CCN3C(=O)Cc2cc(F)cc(F)c2F)c2c(N)ncnc21 [GSK2634140] | 19 | 0 | 0 | 0 | 8 | 18 | 13 | 12 | 20 | 0 | 0 | 18 | 92.6 | 59 | 89 | 33 | 72 | 0 | 5 | 0 |
| COc1cccc(-c2nc(-c3ccccc3)[nH]c2-c2ccncc2)c1 [SB-610250] | 77 | 0 | 0 | 0 | 18 | 17 | 2 | 0 | 0 | 2 | 11 | 0 | 39 | 0 | 15 | 0 | 60 | 0 | 0 | 0 |
| N#Cc1cnc2cc(-c3cnc(CNCCN4CCOCC4)s3)ccc2c1Nc1ccc(Oc2ccccc2)cc1 [GW664114] | 36 | 0 | 0 | 0 | 34 | 21 | 30 | 45 | 10 | 5 | 9 | 0 | 39 | 25 | 98 | 9 | 99 | 0 | 0 | 8 |
| Cc1cc(-c2c(-c3ccc(F)cc3)ncn2CCCN2CCOCC2)nc(N)n1 [SB-222517] | 0 | 16 | 0 | 23 | 0 | 10 | 27 | 0 | 0 | 0 | 14 | 28 | 39 | 3 | 0 | 0 | 8 | 20 | 0 | 35 |
| c1ccc(Oc2ccc(Nc3ccnc4cc(-c5ccc(CN6CCCCC6)o5)ccc34)cc2)nc1 [GW567143] | 8 | 0 | 14 | 0 | 26 | 0 | 0 | 9 | 12 | 0 | 24 | 10 | 80 | 44 | 8 | 8 | 95.5 | 0 | 0 | 0 |
| CCn1cnc2c(NCc3ccccc3)ncnc21 [SKF-96418] | 0 | 0 | 0 | 0 | 0 | 3 | 0 | 0 | 0 | 0 | 0 | 0 | 41 | 0 | 0 | 0 | 16 | 0 | 0 | 48 |
| CCNc1nccc(-c2c(-c3ccc(F)cc3)ncn2C2CCN(C)CC2)n1 | 8 | 4 | 0 | 0 | 0 | 0 | 0 | 0 | 0 | 15 | 0 | 0 | 0 | 8 | 0 | 13 | 3 | 0 | 0 | 0 |
| CC(C)(C)c1ccc(C(=O)Nc2cn3cc(-n4ccnc4)ccc3n2)cc1 | 19 | 6 | 0 | 0 | 0 | 14 | 0 | 82 | 2 | 80 | 6 | 0 | 24 | 0 | 0 | 0 | 0 | 3 | 0 | 8 |
| CS(=O)(=O)c1cccc(CNc2nc(Nc3ccc4c(c3)CCC(=O)N4)ncc2C(F)(F)F)c1 | 4 | 0 | 0 | 0 | 0 | 7 | 0 | 3 | 86 | 0 | 0 | 97.8 | 96.7 | 71 | 23 | 82 | 0 | 0 | 0 | 39 |
| Nc1ncc(-c2cn[nH]c2)c2scc(-c3ccc4c(c3)CCN4C(=O)Cc3ccccc3)c12 [GSK2593067] | 0 | 0 | 2 | 0 | 0 | 11 | 16 | 1 | 26 | 5 | 21 | 13 | 98.6 | 87 | 98.8 | 67 | 96 | 0 | 0 | 0 |
